{"source": "PubChem BioAssay AID902", "about": "(National Center for Advancing Translational Sciences (NCATS), 2007)", "note": "In all, about 130,000 compounds went through this assay and about 1,900 (1.5%) were called active. A call without a number means that no potency is given here. About 5% were inconclusive and are not listed. This is one part of a sample in which actives are shown more often than they occur. Calls follow the shape of the dose curve; as a rule, active = well fitted cell-killing curve with a large enough effect; inconclusive = small, poorly fitted or top-dose-only effect; inactive = no such curve, though single readings can be large or run the other way. Potency is read from the fitted curve at half-maximal effect.", "data": [{"assay": "qHTS Screen for Compounds that Selectively Target Cancer Cells with p53 Mutations: Cytotoxicity of p53ts Cells at the Nonpermissive Temperature; also: nearly all actives have a fitted effect of over 55% in size", "conditions": "H1299-p53A138V viability at 39C, ATP luminescence, 24 h; series mostly up to 46.1 µM", "from_the_text": "NIH Chemical Genomics Center [NCGC] NIH Molecular Libraries Screening Centers Network [MLSCN] MLSCN Grant: 1 X01 MH079844-01 Assay Submitter (PI): Dr. SUN, YI, University of Michigan NCGC Assay Overview: Synthetic Lethal Screen for Compounds to Kill Cancer Cells with p53 Mutation. Tumor suppressor gene p53 serves as a major cellular barrier against tumorigenesis. […] The goal of this screening is to identify small molecule probes that selectively kill cancer cells with mutations in p53. This screening was carried out using two lines of H1299 lung cancer cells. The H1299-p53 A138V line express a temperature sensitive p53 mutant (p53ts) in which the mutant p53 protein (A138V) is in the mutant confirmation when grown at 39C (the nonpermissive temperature) and in the wild type conformation when grown at 32C (the permissive temperature). A H1299-neo line (p53 null) grown at both 39C and 32C were used as counter-screens to filter out false positive associated with temperature shifting. The small molecular compounds that selectively target mutant p53-containing cancer cells were selected as candidate probes for further study. A cytotoxicity assay based on the measurement of ATP contents in cells was used in this screen. Concentration-responses of all the compounds in the library collection were determined in qHTS using the cell lines and temperature conditions as above.\nNCGC Assay Protocol Summary: Both the H1299-p53A138V and H1299-neo cell lines were provided by Dr.Yi Sun, a PI at the University Michigan. The cells were maintained and cultured at 37C. The resuspended frozen cells were used to plate the cells in the 1536-well assay plates at a density of 600 cells per well in 5 ul medium. The assay plates with the cells were incubated at 37C for 16 to 30 hours before the experiments. The library compounds in DMSO solution were added to the cells in assay plates and incubated 24 hours at 39C (for mutant p53 conformation) or 32C (for normal p53 conformation as control). An ATP_lite assay kit (PerkinElmer) was used to determine the cell viability. Tomaxifen (100uM) was used as the positive control for cell killing. Data were normalized to the controls for basal activity (DMSO only) and 100% killing (100uM tamoxifen). AC50 values were determined from concentration-response data modeled with the standard Hill equation. P53 assay protocol: 1. Reagent; 5 uL H1299-p53A138V or H1299-neo cell cells/well 2. Time; overnight; 37C incubation 3. Compounds; 23 nL; 5.9 nM to 46 uM 4. Controls; 23 nL; Tamoxifen 100 uM 5. Time; 24 hr; 39C incubation 6. Reagent; 3 uL; ATP_Lite reagent 7. Time; 20 min; Room Temperature 8. Detection; Luminescence; Viewlux plate reader Keywords: p53, synthetic lethal, cancer, cell viability, cytotoxicity, H1299 cell line, luminescence, MLSMR, MLSCN, NIH Roadmap, qHTS, NCGC", "values": [{"smiles": "COc1cccc(-n2cc(C(=O)NCc3cccc(Cl)c3)c3ccccc3c2=O)c1", "Potency": "inactive"}, {"smiles": "Cc1ccccc1-c1nc(CS(=O)(=O)CC(=O)Nc2cc(Cl)cc(Cl)c2)c(C)o1", "Potency": "20 µM (active)"}, {"smiles": "Cc1cc(C)c(NC(=O)CSc2nc3ccncc3[nH]2)c(C)c1", "Potency": "inactive"}, {"smiles": "CC1CCCN(S(=O)(=O)c2ccc3[nH]c(=O)cc(C(=O)NCCc4ccc(Cl)cc4)c3c2)C1", "note": "(stereo unspecified)", "Potency": "inactive"}, {"smiles": "COC(=O)Cc1nc2ccccc2[nH]1", "Potency": "inactive"}, {"smiles": "CCCC(=O)N1c2ccc(-c3csc(N)n3)cc2CC1C", "note": "(stereo unspecified)", "Potency": "12.6 µM (active)"}, {"smiles": "Cn1c(-c2ccco2)nc2cc3ccccc3cc21", "Potency": "1.26 µM (active)"}, {"smiles": "CCCN(CCC)CCNC(=O)Cn1cnc2sc(C)c(S(=O)(=O)N3CCC(C)CC3)c2c1=O", "Potency": "inactive"}, {"smiles": "Cn1nc(-c2ccccc2)c(-c2ccccc2)c(C(=O)Nc2ccc(S(N)(=O)=O)cc2)c1=O", "Potency": "inactive"}, {"smiles": "C=CCN(CC=C)C(=O)CN1C(=O)c2ccccc2C1=O", "Potency": "inactive"}, {"smiles": "Cc1cc(C)c2c(n1)nn1c(N3CCOCC3)cc(C)nc21", "Potency": "inactive"}, {"smiles": "Fc1ccc(C(Nc2ccc(Cl)c(C(F)(F)F)c2)c2nnc(-c3ccccc3)o2)cc1", "note": "(stereo unspecified)", "Potency": "inactive"}, {"smiles": "N#Cc1cccc(-c2ccc3ncnc(NCc4cccs4)c3c2)c1", "Potency": "12.6 µM (active)"}, {"smiles": "COc1ccc(-c2cc(-c3nc(-c4cc(OC)c(OC)c(OC)c4)no3)[nH]n2)c(OC)c1", "Potency": "inactive"}, {"smiles": "Cc1ccccc1-c1nc(CS(=O)(=O)CC(=O)NC(C)c2ccccc2)c(C)o1", "note": "(stereo unspecified)", "Potency": "inactive"}, {"smiles": "Cc1ccc(OCC(=O)Nc2ccc(-c3nnc(-c4ccco4)o3)cc2)cc1", "Potency": "inactive"}, {"smiles": "COC(=O)c1ccc(C2C(C(=O)Nc3ccccc3)=C(C)Nc3nc4ccccc4n32)cc1", "note": "(stereo unspecified)", "Potency": "12.6 µM (active)"}, {"smiles": "CCOc1ccc(N(Cc2ccccc2)C(=O)c2nc(S(C)(=O)=O)ncc2Cl)cc1", "Potency": "3.98 µM (active)"}, {"smiles": "Cc1nc2ccccc2n1C(=O)N1CCOCC1", "Potency": "inactive"}, {"smiles": "COc1ccc(S(=O)(=O)c2c(Nc3ccc(C)cc3)sc(C(=O)c3ccc(C)cc3)c2N)cc1", "Potency": "inactive"}, {"smiles": "c1ccc(Nc2n[nH]nc2-c2ccccc2)cc1", "Potency": "inactive"}, {"smiles": "O=C(/C=C/c1cn(CC(O)CN2CCc3ccccc32)c2ccccc12)c1ccc(Br)cc1", "note": "(stereo unspecified)", "Potency": "inactive"}, {"smiles": "O=C(COc1ccccc1)NCCc1nc2ccccc2[nH]1", "Potency": "inactive"}, {"smiles": "Cn1c(=NC(=O)CSCC(=O)N2CCCCC2)sc2ccccc21", "Potency": "inactive"}, {"smiles": "COc1ccc(CNC(=O)CSc2n[nH]c(-c3ccc(F)cc3)n2)cc1", "Potency": "inactive"}, {"smiles": "CCCCC(C(=O)OCC(=O)c1ccc(OC)cc1)N1C(=O)c2ccccc2C1=O", "note": "(stereo unspecified)", "Potency": "inactive"}, {"smiles": "Cc1nc(-c2ccc(NC(=O)c3cccs3)cc2)cs1", "Potency": "2.51 µM (active)"}, {"smiles": "COc1ccc2cc(CNc3ccc(OC)c(OC)c3)c(=O)n(CC(=O)Nc3ccccc3F)c2c1", "Potency": "inactive"}, {"smiles": "Cc1cccc(OCC(=O)N(Cc2ccc(C(C)C)cc2)Cc2ccco2)c1C", "Potency": "inactive"}, {"smiles": "Clc1ccccc1CSc1nncn2c1cc1occc12", "Potency": "inactive"}, {"smiles": "Cc1ccc(C)c(N2CCN(c3ccc4cc(S(=O)(=O)N5CCC(C)CC5)ccc4n3)CC2)c1", "Potency": "inactive"}, {"smiles": "Cc1cccc(N2CCN(c3ccc(C(=O)O)cc3NC(=O)c3ccccc3F)CC2C)c1", "note": "(stereo unspecified)", "Potency": "inactive"}, {"smiles": "COc1ccc(-c2cc3ccc(OCc4nn[nH]n4)cc3oc2=O)cc1", "Potency": "12.6 µM (active)"}, {"smiles": "O=C(Nc1cccnc1)c1ccc2c(c1)OCO2", "Potency": "inactive"}, {"smiles": "CCC(=O)Oc1cccc(C(=O)Nc2ccc(-c3nnc(-c4ccco4)o3)cc2)c1", "Potency": "inactive"}, {"smiles": "Cc1cccc(OCCSc2nc3ccccc3n2CC(=O)N2CCCCC2)c1C", "Potency": "inactive"}, {"smiles": "CCC(=O)N1c2ccccc2CC1C(=O)N1CCN(c2ccccc2)CC1", "note": "(stereo unspecified)", "Potency": "inactive"}, {"smiles": "CC(C)(C)NC(=O)CSc1nc(-c2ccc(F)cc2)cc(C(F)(F)F)n1", "Potency": "inactive"}, {"smiles": "CCOc1cc(C(=O)Nc2ncccn2)cc(OCC)c1OCC", "Potency": "inactive"}, {"smiles": "Cc1cccc(-c2nc(SCC(=O)Nc3cc(C)on3)c3c(=O)n(C)c(=O)n(C)c3n2)c1", "Potency": "inactive"}, {"smiles": "CCC1CCCCN1C(=O)Cn1c(=O)n(CCCCCC(=O)NCc2ccccc2)c(=O)c2sccc21", "note": "(stereo unspecified)", "Potency": "inactive"}, {"smiles": "Cc1oc(C)c2c(=O)cc(-c3ccc4c(c3)OCO4)cc(OC(=O)c3ccc(Cl)cc3)c12", "Potency": "inactive"}, {"smiles": "COc1ccc(-c2nc(-c3ccccc3)no2)c(OC)c1", "Potency": "6.31 µM (active)"}, {"smiles": "COc1ccc(OC)c(CCNC(=O)CCCn2c(=O)c3cccn3c3cccnc32)c1", "Potency": "inactive"}, {"smiles": "CCN(CC)C(=O)CSc1ncnc2c1cnn2-c1ccccc1", "Potency": "inactive"}, {"smiles": "Cn1c(=NC(=O)CSCC(=O)N2CCOCC2)sc2ccccc21", "Potency": "inactive"}, {"smiles": "CCCc1nnc(NC(=O)CN2C(=O)c3ccccc3S2(=O)=O)s1", "Potency": "12.6 µM (active)"}, {"smiles": "Cn1c(=O)c2c(-c3ccccc3Br)n(Cc3ccccc3)cc2n(C)c1=O", "Potency": "inactive"}, {"smiles": "Cc1ccc2c(c1)N(C(=O)CCC(=O)NCc1ccccc1F)CC(C)O2", "note": "(stereo unspecified)", "Potency": "inactive"}, {"smiles": "Cc1ccc(Cl)cc1NC(=O)CSc1nc2ccccc2nc1Cc1ccccc1", "Potency": "inactive"}, {"smiles": "O=C(CN1C(=O)C2C3CCC(C3)C2C1=O)Oc1ccc2ccccc2c1", "note": "(stereo unspecified)", "Potency": "inactive"}]}]}
